Screening results (PubChem BioAssay)
Sampled rows, rich in hits. Any-hit rate of the full collection: about 0.87%.
FEN1 inhibitor: inhibitors of human flap endonuclease 1; Recombinant FEN1 flap cleavage, fluorescence, 15 min; actives 0.35% (n = 390,000); Potency, µM (series often up to 114 µM), inactives show top-dose activity change, negative = inhibition, most hits filed as inhibitors; further: nearly all actives have a fitted effect of over 65% in size
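FEN1 at 10 nM, compound pretreatment for 15 min (room temperature), 50 nM final substrate to initiate; endpoint reads at 0 and 15 min; DMSO-only plates used as vehicle background.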
WRN inhibitor: WRN helicase (human) inhibition | Q14191 | WRN helicase unwinding, fluorescent forked duplex, kinetic | Potency, µM (top dose mostly 114 µM), for inactives: top-dose activity change, negative = inhibition, actives largely listed as inhibitors | actives 0.46% (n = 360,000) | AID 651768; further: nearly all actives have a fitted effect of over 55% in size
Target sequence (Q14191 whole entry, looked up): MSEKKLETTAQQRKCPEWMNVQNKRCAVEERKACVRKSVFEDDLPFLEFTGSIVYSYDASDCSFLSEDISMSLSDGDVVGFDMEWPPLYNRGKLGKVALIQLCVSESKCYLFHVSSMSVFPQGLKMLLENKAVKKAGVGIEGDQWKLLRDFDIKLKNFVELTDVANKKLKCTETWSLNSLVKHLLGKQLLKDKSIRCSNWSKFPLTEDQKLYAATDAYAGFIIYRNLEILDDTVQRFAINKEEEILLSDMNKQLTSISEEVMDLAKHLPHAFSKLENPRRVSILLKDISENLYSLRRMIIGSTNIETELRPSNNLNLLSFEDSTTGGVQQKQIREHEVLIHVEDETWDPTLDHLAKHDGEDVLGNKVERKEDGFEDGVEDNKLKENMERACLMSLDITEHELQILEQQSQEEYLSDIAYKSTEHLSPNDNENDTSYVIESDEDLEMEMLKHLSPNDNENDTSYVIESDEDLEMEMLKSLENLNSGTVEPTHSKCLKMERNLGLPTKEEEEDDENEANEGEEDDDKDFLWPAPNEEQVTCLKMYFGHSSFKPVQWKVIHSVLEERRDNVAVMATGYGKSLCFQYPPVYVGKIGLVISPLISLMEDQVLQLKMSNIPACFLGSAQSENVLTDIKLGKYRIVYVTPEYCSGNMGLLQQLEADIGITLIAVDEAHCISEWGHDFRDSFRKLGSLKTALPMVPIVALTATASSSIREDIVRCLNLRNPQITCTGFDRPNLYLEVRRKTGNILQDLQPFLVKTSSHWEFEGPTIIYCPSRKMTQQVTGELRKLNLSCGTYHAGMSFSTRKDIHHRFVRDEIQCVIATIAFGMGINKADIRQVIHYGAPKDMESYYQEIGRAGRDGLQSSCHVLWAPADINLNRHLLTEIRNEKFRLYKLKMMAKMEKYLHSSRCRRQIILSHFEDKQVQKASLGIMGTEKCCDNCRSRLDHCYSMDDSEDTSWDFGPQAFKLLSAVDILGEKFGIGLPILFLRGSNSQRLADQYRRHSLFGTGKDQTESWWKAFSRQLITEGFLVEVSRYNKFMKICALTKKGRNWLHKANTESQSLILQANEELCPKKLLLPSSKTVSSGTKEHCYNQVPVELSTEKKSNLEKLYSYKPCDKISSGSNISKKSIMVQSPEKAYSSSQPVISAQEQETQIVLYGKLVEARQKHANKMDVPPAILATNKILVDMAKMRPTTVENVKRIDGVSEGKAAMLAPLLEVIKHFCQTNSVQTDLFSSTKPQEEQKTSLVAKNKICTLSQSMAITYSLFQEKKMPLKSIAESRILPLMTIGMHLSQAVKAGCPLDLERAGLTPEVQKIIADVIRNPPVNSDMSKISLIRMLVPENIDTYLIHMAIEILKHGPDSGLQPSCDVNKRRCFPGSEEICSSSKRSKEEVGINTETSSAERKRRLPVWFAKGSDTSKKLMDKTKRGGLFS
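Kinetic red-fluorescence monitoring (525/598 nm) tracks WRN helicase activity after 100 nM fluorophore-quencher forked duplex and 2 mM ATP are added to 20 nM enzyme pretreated 15 min at room temperature with compound.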
APE1 inh-1: APE1 (human) endonuclease inhibition. recombinant APE1, TAMRA/BHQ-2 abasic DNA cleavage fluorescence. Potency, µM (titrated, usually from 65.8 µM), for inactives: top-dose activity change, negative = inhibition, most hits filed as inhibitors. actives 0.35% (n = 350,000);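 further: plate controls were vehicle for no effect and reference inhibitor for full effect; nearly all actives have a fitted effect of over 55% in size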
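0.75 nM APE1 + cpd, 15 min RT; start w/ 50 nM TAMRA/BHQ-2 THF-abasic dsDNA; kinetic fluor 525/598 nm ×3 reads @60 s; Δ(read3−read1); normalized to DMSO and NSC13755 control wells.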
BLM inh: blocks DNA unwinding by human BLM helicase; recombinant BLM DNA unwinding, fluorescence dequenching; Potency, µM (top dose mostly 56.1 µM), for inactives: at the top dose activity change, negative = inhibition, most hits filed as inhibitors; actives 0.2% (n = 350,000);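 further: plate controls were vehicle for no effect and no enzyme for full effect; nearly all actives have a fitted effect of over 35% in size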
RECQ1 inh-1: inhibitors of human RECQ1 DNA helicase | RECQ1 DNA unwinding, red fluorescence kinetic read | actives 0.54% (n = 240,000) | Potency, µM (doses to about 57.3 µM), for inactives: top-dose activity, negative = inhibition, hits mostly inhibitors | AID 2549;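 further: plate controls were vehicle for no effect and no enzyme for full effect; nearly all actives have a fitted effect of over 30% in size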
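50 nM RECQ1T1 preincubated 15 min with compound in Tris pH 8.0 buffer with MgCl2, DTT, Tween-20 and 2.5 ug/ml poly(dI-dC); started with 200 nM TAMRA/BHQ-2 forked duplex and 2 mM ATP. Unwinding read as fluorescence (525/598 nm), two reads 2 h apart.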
DNA dye displace: displaces fluorescent dye from DNA, flagging APE1 artifacts; shares compounds with APE1 inh-1; actives 7% (n = 480); Potency, µM (series often up to 28.5 µM), for the others: at the highest dose activity change, negative = inhibition, hits mostly inhibitors; DNA fluorescent dye displacement counterscreen, fluorescence; AID 2564;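 further: loss of thiazole orange fluorescence as the dye is displaced from duplex DNA; 0% = ThO with dsDNA and no compound and -100% = ThO without dsDNA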
Endo IV inh: Endo IV (E. coli) inhibition counter-screen. shares compounds with APE1 inh-1. E. coli Endo IV, fluorogenic AP-site DNA cleavage. Potency, µM (highest dose often 27.1 µM), without a hit: top-dose activity change, negative = inhibition, hits mostly inhibitors. actives 4% (n = 560). AID 2565;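 further: plate controls were uninhibited enzyme wells for no effect and no enzyme buffer wells for full effect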
APE1 inh-2: confirmation of inhibitors of human APE1 endonuclease; actives 44% (n = 750); AID 2572; shares compounds with APE1 inh-1; Potency, µM (highest dose often 57.1 µM), inactives show at the highest dose activity change, negative = inhibition, usual class: inhibitors; purified APE1, fluorogenic abasic-site DNA cleavage; further: nearly all actives have a fitted effect of over 30% in size
APE1 FP inh: compounds that displace a DNA probe from human APE1; APE1 binding to TAMRA-labelled double-stranded DNA, fluorescence polarization displacement; Potency, µM (titrated, usually from 28.5 µM), for inactives: top-dose activity, negative = inhibition, most hits filed as inhibitors; shares compounds with APE1 inh-1; actives 7% (n = 480)
RECQ1 conf: confirmation of human RECQ1 helicase inhibitors; shares compounds with RECQ1 inh-1; RECQ1 helicase DNA unwinding, fluorescence; Potency, µM (doses to about 229 µM), for the others: at the top dose activity change, negative = inhibition, actives largely listed as inhibitors; actives 28% (n = 610); AID 2708; further: nearly all actives have a fitted effect of over 45% in size
RECQ1 ADP FP: counter-screen for RECQ1 inhibitors: ADP displacement. shares compounds with RECQ1 inh-1. ADP fluorescence polarization displacement counterscreen. Potency, µM (doses to about 228 µM), without a hit: at the top dose activity change, negative = inhibition, actives largely listed as inhibitors. actives 27% (n = 530). AID 2711; further: nearly all actives have a fitted effect of over 45% in size
RECQ1 inh-2: confirmation of human RECQ1 helicase inhibitors; shares compounds with RECQ1 inh-1; recombinant RECQ1 DNA unwinding, red fluorescence; Potency, µM (titrated, usually from 119 µM), for the others: at the highest dose activity, negative = inhibition, actives largely listed as inhibitors; actives 15% (n = 1,100); further: nearly all actives have a fitted effect of over 50% in size
Active calls of the source: *; i = inactive; u = inconclusive; x = no result given; [ ] = dose if it differs, or a comment. The call rests on the fitted dose curve; in most records, active means well fitted curve in the direction sought with a large enough effect; inconclusive means small, poorly fitted or top-dose-only effect, or another doubt; inactive means no such curve, though single readings can be large; an effect the other way counts as inactive or inconclusive. Unless noted, on the % scale 0 is the no-effect control and ±100 the full control effect; potency means the concentration at half of the fitted maximal effect.

SMILES	FEN1 inhibitor	WRN inhibitor	APE1 inh-1	BLM inh	RECQ1 inh-1	DNA dye displace	Endo IV inh	APE1 inh-2	APE1 FP inh	RECQ1 conf	RECQ1 ADP FP	RECQ1 inh-2
Cc1nnc(NC(=O)CCSCCC(=O)Nc2nnc(C)s2)s1	-23%	50µM*	u	-27%	u	x	x	40µM*	x	x	x	16µM*
CCOc1ccccc1-c1nnc2n1N=C(c1ccc(OC)c(OC)c1)CS2	x	x	10µM*	1%	-7%	u	97%[57.1 µM]	-13%	u	7%[69.1 µM]	x	x
O=C1C=CC2=C3c4cc(O)c(O)cc4CC3(O)COC2=C1O (centres undefined)	3.5µM*	4.5µM*	0.11µM*	16µM*	1.3µM*	u	70%[57.1 µM]	1.4µM*	18µM*	11µM*	3.2µM*	x
Clc1nssc1=Nc1ccccc1	-1%	u	8%	-12%	-15%	x	x	x	x	x	x	x
O=C(Cn1c(=O)n(Cc2ccco2)c(=O)c2c3c(sc21)CCCCC3)c1ccccc1	5%	u	u	-22%	-28%	u	-6%	-23%[24.4 µM]	5%	x	x	x
CCOC(=O)C1CCc2sc(N)c(C#N)c21 (centres undefined)	6%	-6%	u	-6%	25µM*	-4%	0%	-8%[24.4 µM]	u	11%[114 µM]	-1%[91.9 µM]	x
CC(=O)N(C)/C=C1\Sc2ccccc2C1=O	-2%	-5%	0%	-2%	u	x	x	x	x	x	x	-15%
C[C@@](N)(Cc1ccc(O)cc1)C(=O)O	x	x	5%	2%	-1%	x	x	x	x	x	x	x
COc1ccc(N2Cc3cccc(C(=O)NC(C)CCc4ccco4)c3C2=O)cc1 (centres undefined)	u	35µM*	11µM*	u	7.9µM*	-14%	3%	11µM*	-16%	35µM*	-11%[91.9 µM]	10µM*
Cc1ccc(N=C2NC(=O)/C(=C/C=C/c3ccco3)S2)cc1	50µM*	35µM*	18µM*	16µM*	18µM*	13µM*	u	u	-1%	u	x	u
CC1=NN(c2ccc(Cl)c(C(=O)O)c2)C(=O)/C1=C\c1ccc(-c2ccc(C(=O)O)cc2)o1	u	u	25µM*	-4%	u	u	10%	13µM*	1%	x	x	u
COc1ccc(N2CCN(C(=O)c3ccc4c(=O)n(CCc5ccc(OC)c(OC)c5)c(=O)[nH]c4c3)CC2)cc1	-1%	-4%	10%	-7%	-13%	x	x	x	x	6%	u	x
Cc1ccc(C(=O)O)cc1-c1ccc(/C=C2/NC(=O)N(c3ccccc3)C2=O)o1	u	40µM*	11µM*	12%	18µM*	-9%	32%	u	-8%	x	x	x
C=C1c2cccc(O)c2C(O)=C2C(=O)[C@@]3(O)C(O)=C(C(N)=O)C(=O)[C@@H](N(C)C)[C@@H]3[C@@H](O)[C@H]12	x	x	x	-5%[21.4 µM]	u	-11%	24%	-5%[24.4 µM]	u	u	14µM*	x
O=[N+]([O-])c1cc(S(=O)(=O)C(F)(F)F)ccc1N1CCN(c2ccccc2)CC1	-2%	-3%	11%	-4%	u	x	x	x	x	x	x	-4%
CCC1(CC)NC(=O)N(CC(=O)Nc2sc3c(c2C(N)=O)CCC3)C1=O	-28%	u	18µM*	-19%	22µM*	-12%	u	u	u	45µM*	u	u
Cc1ccc(NC(=O)CN2C(=O)S/C(=C/c3ccc(O)c([N+](=O)[O-])c3)C2=O)cc1C	u	79µM*	u	25µM*	u	x	x	u	x	x	x	22µM*
O=C(CSc1nc2ccccc2c(=O)[nH]1)c1ccc(O)cc1O	12%	-5%	-2%	3%	-18%	x	x	x	x	x	x	x
CN(C)/C=C1\SC(=S)N(c2ccc(F)cc2)C1=O	-1%	-8%	0%	0%	i	x	x	x	x	x	x	x
C/C(=N\NC(=O)c1cccc(F)c1)c1ccc(NC(=O)Cc2ccccc2)cc1	-1%	-8%	11%	-3%	x	x	x	x	x	x	x	x
Cc1ccc(C(=O)Nc2ccc(S(=O)(=O)O)c3cc(S(=O)(=O)O)cc(S(=O)(=O)O)c23)cc1NC(=O)c1cccc(NC(=O)Nc2cccc(C(=O)Nc3cc(C(=O)Nc4ccc(S(=O)(=O)O)c5cc(S(=O)(=O)O)cc(S(=O)(=O)O)c45)ccc3C)c2)c1	1.3µM*	x	22µM*	-10%	20µM*	x	14µM*	8.9µM*	x	2.5µM*	200%	x
O=C(CSC1CC(=O)N(CC(c2ccccc2)c2ccccc2)C1=O)Nc1ccc(Cl)cc1 (centres undefined)	-22%	-13%	u	-13%	u	48%	u	u	13%	x	x	u
O=C(Nc1ccc2nc(-c3ccccc3)[nH]c2c1)c1cccs1	-17%	-26%[57.1 µM]	-2%	-7%	-4%	x	x	x	x	x	x	x
CC(=O)c1ccc(NC(=O)CSc2ccsc2[N+](=O)[O-])cc1	-4%	u	u	-22%	u	u	0%	3.5µM*	0%	x	x	x
CCc1cc2c(cc3c(=O)n(CC(=O)N4CCCCC4)nc(CC)n32)s1	-3%	x	x	-2%	x	x	x	x	x	x	x	x
